In PubChem BioAssay AID720513 (Broad Institute, 2013):
In all, about 2,100 compounds went through this assay and about 480 (23%) were called active. Inconclusive results (about 5%) are left out. Only a sample is shown. Potency and affinity values are given separately. Values without a mark were called inactive.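 Rule for the calls: active = fitted curve reaches 40% activation at or below the top valid concentration, in every replicate test; inconclusive = replicate tests disagree on the call; inactive = the rest, including activity in the opposite direction.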

Assay: activators raising PGC1a acetylation in cells, dose response, cell-based, cherry-picked samples, set 6 (AID 720513);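 note: cells made to overexpress flag tagged PGC1a plus GCN5 acetyltransferase by viral infection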
Conditions: U2OS PGC1a acetylation AlphaLISA, overnight, 0 = neutral, -100 = inhibitor control; series mostly up to 19.5 µM; activation (acetylation increase): at the top concentration

| Structure (SMILES) | activation (acetylation increase) | outcome |
| --- | --- | --- |
| CCOC(=O)C1(CC2CCCCO2)CCN(C(=O)Nc2ccc(SC)cc2)CC1 (configuration not stated) | 12.1% |  |
| O=C1c2ccccc2C(=O)N1c1ccc(Cc2ccncc2)cc1 | -10.4% |  |
| Cc1ccc(CCC(=O)Nc2ccc(Cl)cc2)o1 | -15.7% |  |
| Cc1ccc(NC(=O)CC2=NC(=O)C(CC(=O)Nc3ccccc3F)S2)cc1 (configuration not stated) | 32.5% |  |
| O=C(O)C1CCCN1S(=O)(=O)c1ccc(Br)s1 (configuration not stated) (tested in a mixture with another compound) | 35.3% |  |
| COCCNC(=O)CCc1c(C)nc2c(c(C)nn2-c2ccc(C)c(C)c2)c1C | 9.63% |  |
| C[C@H](CO)N1C[C@H](C)[C@@H](CN(C)Cc2cccnc2)Oc2cc(C3=CCCC3)ccc2S1(=O)=O | -34.2% |  |
| Cc1cc(C)n(C(=O)c2ccc([N+](=O)[O-])cc2N)n1 | -13% |  |
| Cc1ccc(-c2cc(C(=O)N3CCOCC3)c3ccccc3n2)o1 | 15.8% |  |
| COc1ccc(S(=O)(=O)Nc2ccccc2C)cc1C(=O)N1CCOCC1 | 8.1% |  |
| O=C(N=Nc1c(O)[nH]c2ccccc12)c1cc(-c2cccs2)[nH]n1 | -2.84% |  |
| COc1ccccc1NC(=O)/C=C1\SCC(=O)N1C | -5.62% |  |
| Oc1c(Cl)cc(CN2CCOCC2)c2cccnc12 | -25.2% |  |
| COc1ccc2c3c([nH]c2c1)[C@H](CO)N(C(=O)c1ccncc1)CC31CN(C(=O)c2ccncc2)C1 | -3.27% |  |
| Cc1nc(SCC(=O)NC2CCCC2)[nH]c(=O)c1C | 9.58% |  |
| Cc1ccc(Cl)c(Cn2cnc3c(cnn3C(C)(C)C)c2=O)c1F | 7.54% |  |
| C[C@H](CO)N1C[C@H](C)[C@@H](CN(C)C(=O)CCN2CCCCC2)Oc2ncc(C#Cc3ccccn3)cc2C1=O | 13.1% [at 21 µM] |  |
| Cn1nnnc1Sc1ncnc2scc(-c3cc4ccccc4o3)c12 | -88.9% |  |
| Cc1ccc(N2C(=O)N(CC(=O)Nc3ccc(C)cc3[N+](=O)[O-])C(=O)C2C)cc1 (configuration not stated) | 14.9% |  |
| CCc1ccc(NC(=O)Nc2ccncc2)cc1 | -28.2% |  |
| CC(C)(C)NC(=O)C(=O)NNC(=O)c1cccc([N+](=O)[O-])c1 | 9.46% |  |

| Structure (SMILES) | activation (acetylation increase) | outcome |
| --- | --- | --- |
| CC(C)(C)c1ccc(OCC(=O)NNC(=O)Nc2ccccc2)cc1 | 2.26% |  |
| O=C(CC(CC(=O)c1ccc(Br)cc1)c1cccnc1)c1ccc(Br)cc1 | -9.39% |  |
| Cc1ccc(NC(=O)c2ccc(NCC3CCCO3)c([N+](=O)[O-])c2)cc1Cl (configuration not stated) | -26% |  |
| N#CC1=C(N)Oc2n[nH]c(-c3ccccc3)c2C1c1ccncc1 (configuration not stated) | -3.54% |  |
| CN(CC(=O)NCC1CCCO1)S(=O)(=O)c1cc(Cl)ccc1Cl (configuration not stated) | 0.409% [at 10 µM] |  |
| Cc1noc(C)c1CSc1nnc(-c2cccnc2)n1C1CCCCC1C (configuration not stated) | -5.8% |  |
| C/C=C/c1ccc2c(c1)O[C@H](CN(C)C(=O)C1CC1)[C@H](C)CN([C@@H](C)CO)S2(=O)=O | 24.5% |  |
| CN(Cc1cnc2nc(N)nc(N)c2n1)c1ccc(C(=O)N[C@@H](CCC(=O)O)C(=O)O)cc1 |  | inactive |
| Cc1ccc(S(=O)(=O)C(C#N)c2nc3ccccc3nc2N2CCCC2)cc1 (configuration not stated) | 3.64% |  |
| O=C(NCc1ccc2c(c1)OCO2)c1ccc(NC(=O)C2CCCO2)cc1 (configuration not stated) | 15.6% |  |
| CCn1nnc(NC(=O)c2ccc(C(C)(C)C)cc2)n1 | 11% |  |
| CC(C)(C)OC(=O)N1CCCC(C(=O)Nc2cccc(C(=O)NCc3ccccc3)c2)C1 (configuration not stated) | 8.42% |  |
| O=C1NC(Nc2nccs2)(C(F)(F)F)C(=O)N1CCc1ccccc1 (configuration not stated) | 36.6% |  |
| CC(C)CC(NC(=O)c1ccc(Cl)cc1)C(=O)OCC(=O)c1ccc2c(c1)NC(=O)CO2 (configuration not stated) | -91.4% |  |
| C[C@H]1CN([C@@H](C)CO)C(=O)c2cccc(NC(=O)c3ccncc3)c2O[C@H]1CN(C)C(=O)Nc1ccc2c(c1)OCO2 | -14.8% |  |
| C[C@H]1CN([C@@H](C)CO)C(=O)Cc2cc(NS(=O)(=O)c3ccc(F)cc3)ccc2O[C@@H]1CN(C)C(=O)Nc1ccc2c(c1)OCO2 | 34.1% [at 21 µM] |  |
| Cc1cc(C(=O)Nc2cccc3c2O[C@H](CN(C)C(=O)Nc2ccc4c(c2)OCO4)[C@@H](C)CN([C@H](C)CO)C3=O)n(C)n1 | 2.12% [at 21 µM] |  |
| C[C@H]1CN([C@@H](C)CO)C(=O)CCCn2nncc2CO[C@@H]1CN(C)C(=O)Nc1ccc2c(c1)OCO2 | -9.09% |  |
| OCCN(Cc1ccccc1)CC1CCCCC1 | 28.1% |  |
| O=C(Nc1ccccc1F)N1CCCCN2[C@@H](CO)[C@@H](c3ccc(C#Cc4ccccc4)cc3)[C@@H]2C1 | -77.1% [at 21 µM] |  |
| CC(=O)Nc1cccc(-c2ccnc3c2CC(C)(C(=O)Nc2ccc(C(C)C)cc2)O3)c1 (configuration not stated) | 20.8% |  |

| Structure (SMILES) | activation (acetylation increase) | outcome |
| --- | --- | --- |
| COc1ccc(NC(=O)C2(C)Cc3c(-c4cccc(NC(C)=O)c4)ccnc3O2)cn1 (configuration not stated) | 5.17% |  |
| C[C@@H]1CCCCO[C@@H](CN(C)CC2CC2)[C@@H](C)CN([C@H](C)CO)C(=O)c2cc(NC(=O)C3CCCCC3)ccc2O1 | 19.2% |  |
| NC(=O)c1ccc(NC(=O)C#Cc2ccccc2)cc1 | -15.7% |  |
| CC(=O)Nc1ccc(C(=O)OC2CCOC2=O)cc1 (configuration not stated) | -33.4% |  |
| COc1ccccc1OCCn1c(C(C)O)nc2ccccc21 (configuration not stated) | -2.54% |  |
| COc1ccccc1C(=O)Nc1ccc2c(c1)C(=O)N(C)C[C@H](OC)[C@H](C)CN(CC1CC1)[C@@H](C)CO2 | 3.86% |  |
| CCCn1c(=O)c2ccccc2n2c(SCc3c(C(=O)OCC)oc4ccccc34)nnc12 | 21.8% |  |
| CCCCOc1ccc(/C=C/C(=O)OCC(=O)c2c(N)n(C)c(=O)n(C)c2=O)cc1OCC | -26.6% [at 10 µM] |  |
| COc1ccccc1-c1ccc([C@@H]2[C@H](CO)N(C(C)=O)C23CN(C(C)=O)C3)cc1 | -21.7% |  |
| C[C@H](CO)N1C[C@H](C)[C@H](CN(C)S(=O)(=O)c2ccc(F)cc2)Oc2ccc(NS(=O)(=O)c3cn(C)cn3)cc2C1=O | 11.4% |  |
| O=C(Nc1ccc(C(F)(F)F)cc1)N1C[C@@H]2N[C@H](C1)C2c1ccc(-c2cccc(F)c2)cc1 (some centres not stated) | -102% |  |
| CCN(CC)C(=O)c1ccc(O)c(OC)c1 | 4.18% |  |
| CC(C)NC(=O)Nc1ccc2c(c1)C(=O)N([C@H](C)CO)C[C@@H](C)[C@H](CN(C)S(=O)(=O)c1ccccc1)OCCCC[C@@H](C)O2 | 14.8% [at 21 µM] |  |
| C[C@@H]1CCCCO[C@@H](CN(C)C)[C@@H](C)CN([C@H](C)CO)C(=O)c2cc(NS(=O)(=O)c3ccc(Cl)cc3)ccc2O1 | 21% |  |
| C[C@@H]1CN([C@@H](C)CO)C(=O)c2cc(N(C)C)ccc2O[C@@H](C)CCCCO[C@H]1CN(C)C(=O)c1ccncc1 | -3.64% |  |
| C[C@@H]1CCCCO[C@H](CN(C)C(=O)Cc2ccccc2)[C@H](C)CN([C@@H](C)CO)C(=O)c2cc(N(C)C)ccc2O1 | 6.29% |  |
| CC(C)NC(=O)Nc1ccc2c(c1)C(=O)N([C@@H](C)CO)C[C@@H](C)[C@H](CN(C)S(=O)(=O)c1ccccc1)OCCCC[C@@H](C)O2 | 33% |  |
| COc1ccc(NC(=O)N(C)C[C@@H]2OCCCC[C@@H](C)Oc3ccc(NC(=O)Cc4ccccc4)cc3C(=O)N([C@H](C)CO)C[C@@H]2C)cc1 | 16.1% |  |
| CC(C)NC(=O)Nc1ccc2c(c1)C(=O)N([C@@H](C)CO)C[C@@H](C)[C@H](CN(C)C(=O)NC(C)C)OCCCC[C@@H](C)O2 | 5.53% |  |
| CCCN(C)C[C@H]1OCCCC[C@@H](C)Oc2ccc(NS(=O)(=O)c3ccc(Cl)cc3)cc2C(=O)N([C@@H](C)CO)C[C@H]1C | 17.5% |  |
| O=C1CC2CS(=O)(=O)CC2N1c1ccc(Cl)cc1Cl (configuration not stated) | 16.7% |  |

| Structure (SMILES) | activation (acetylation increase) | outcome |
| --- | --- | --- |
| NS(=O)(=O)c1ccc(CCNC2CC(=O)N(Cc3ccccc3)C2=O)cc1 (configuration not stated) | -6.93% |  |
| O=C1CCN(S(=O)(=O)c2ccc(Cl)cc2)N1 | 22.7% |  |
| Cc1cc(C)n(CCc2nc3c4ccccc4n(CC#N)c(=O)n3n2)n1 | 0.376% |  |
| Cc1ccc(C(=O)Cn2c(C(=O)OCCO)cc3ccccc32)cc1 | 28.5% |  |
| COc1cc(C(=O)O)ccc1Cl | -5.01% |  |
| Cc1ccc(Cn2ncc(Cl)c(Cl)c2=O)cc1 | -95.1% |  |
| C[C@H]1CCCCO[C@H](CN(C)C(=O)Nc2cccc3ccccc23)[C@@H](C)CN([C@@H](C)CO)C(=O)c2cc(N(C)C)ccc2O1 | 26.8% |  |
| Cc1noc(C)c1S(=O)(=O)Nc1ccc2c(c1)C(=O)N([C@H](C)CO)C[C@@H](C)[C@@H](CN(C)S(=O)(=O)c1cccs1)OCCCC[C@H](C)O2 | 35.5% |  |
| Cc1ccc(S(=O)(=O)Nc2ccc3c(c2)C(=O)N([C@H](C)CO)C[C@@H](C)[C@@H](CN(C)C(=O)NC(C)C)OCCCC[C@H](C)O3)cc1 | 31% |  |
| C[C@H](CO)N1C[C@H](C)[C@@H](CN(C)C(=O)Nc2cccc3ccccc23)OCCCC[C@H](C)Oc2ccc(N(C)C)cc2C1=O | 20% |  |
| Cc1ccc(S(=O)(=O)Nc2ccc3c(c2)C(=O)N([C@H](C)CO)C[C@H](C)[C@H](CN(C)C(=O)NC(C)C)OCCCC[C@@H](C)O3)cc1 | -12.8% [at 21 µM] |  |
| Cc1noc(C)c1S(=O)(=O)Nc1ccc2c(c1)C(=O)N([C@@H](C)CO)C[C@@H](C)[C@@H](CN(C)CC1CCCCC1)OCCCC[C@@H](C)O2 | 22.1% |  |
| COc1ccc(NC(=O)Nc2ccc3c(c2)C(=O)N([C@H](C)CO)C[C@H](C)[C@@H](CN(C)S(=O)(=O)c2ccc(Cl)cc2)O3)cc1 | 0.725% |  |
| C=C1CCN(c2ccc(C(=O)NCc3ccccc3)cc2[N+](=O)[O-])CC1 | 6.43% |  |
| C[C@H]1CN([C@@H](C)CO)C(=O)Cc2cc(NS(=O)(=O)c3ccc(Cl)cc3)ccc2O[C@H]1CN(C)Cc1ccc(-c2ccccc2)cc1 | 35.3% |  |
| O=C(Nc1ccc(Cl)c(Cl)c1)N[C@@H]1CC[C@H](CCn2cc(C3CC3)nn2)O[C@H]1CO | 8.37% |  |
| O=S(=O)(N[C@@H]1CC[C@@H](CCNS(=O)(=O)c2ccccc2Cl)O[C@H]1CO)c1ccccc1 | 15% |  |
| C[C@@H]1CN([C@@H](C)CO)S(=O)(=O)c2ccc(-c3ccc(C#N)cc3)cc2O[C@H]1CN(C)C(=O)CN(C)C | -16.6% |  |
| CC(C)C#Cc1cnc2c(c1)C(=O)N([C@@H](C)CO)C[C@@H](C)[C@@H](CN(C)C(=O)CN1CCOCC1)O2 | 31% |  |
